# Experimental data: PubChem BioAssay (NCATS)
# Inconclusive results are not listed. A call without a number means that no potency is given here. A number with no mark means an inactive call. The source made the active and inactive calls. Calls follow the shape of the dose curve; as a rule, active = well fitted inhibition curve with a large enough effect; inconclusive = small, poorly fitted or top-dose-only effect; inactive = flat fitted curve, though single readings scatter.
# Biological target: Glutathione peroxidase 1 (Homo sapiens) (UniProt P07203)
# Sequence (P07203 whole entry, looked up): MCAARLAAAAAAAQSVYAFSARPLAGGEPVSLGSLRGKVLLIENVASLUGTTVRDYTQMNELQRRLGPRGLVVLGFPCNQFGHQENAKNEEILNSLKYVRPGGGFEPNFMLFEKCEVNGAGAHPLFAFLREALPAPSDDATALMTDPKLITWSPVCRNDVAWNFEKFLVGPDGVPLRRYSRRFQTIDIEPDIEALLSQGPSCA
# Experiment: Primary qHTS Assay for Inhibitors of Recombinant Selenoprotein Glutathione Peroxidase 1 (GPX1) (AID 1845191); also: nearly all actives have a fitted effect of over 65% in size
# Conditions: recombinant GPX1, GR-coupled NADPH fluorescence, 15 min; series mostly up to 48.8 µM; activity, negative = inhibition: at the top concentration
# Text: Assay Provider: Elias S.J. Arner MD PhD.
# Department of Medical Biochemistry and Biophysics
# Karolinska Institutet, Solna, Stockholm, Sweden
# Selenoprotein glutathione peroxidases (GPX), like the ubiquitously expressed GPX1 and the ferroptosis modulator GPX4, enact their antioxidant activities by reducing hydroperoxides using glutathione. […] GPX1 and GPX4 inhibitors have thus shown promise as anti-cancer agents. Existing inhibitors are often promiscuous, or modulate GPX activity only indirectly, so novel direct inhibitors identified through screening against GPX1 and GPX4 could be valuable. Here, we developed optimized glutathione reductase (GR)-coupled GPX assays for the biochemical high-throughput screen (HTS) of almost 12,000 compounds with known mechanisms of action. Initial hits were triaged using a GR counter-screen, assessed for isoform specificity using a separate GPX2 assay, and were assessed for general selenocysteine-targeting activity using a thioredoxin reductase (TXNRD1) assay. With this suite of assays, we identified novel GPX1/GPX2- and GPX4-specific inhibitors and can here present a validated pipeline for future discovery research for selenoprotein-targeting agents.
# SEQUENCE No. (e.g., 1, 2, 3, etc.); […] (e.g., Cells, Incubation, Reagent, etc.); VALUE; DESCRIPTION.
# 1; Reagent 1; 3 uL; GPx1 enzyme or no enzyme control in 1536-well, black, solid Greiner assay plate.
# 2; Compound; 25 nL; Kalypsis pin tool (Wako USA) equipped with a 1536-well pin head.
# 3; Incubation; 30 min; room temperature.
# 4; Reagent 2; 1 uL; 10 nM GPX1, 1 mM GSH, 0.5 mM CHP, 0.5 mM NADPH, 100 nM GR, 0.01% BSA substrate
# 5; Detection; Fluorescence; ViewLux microplate reader, excitation 340 nm and emission 450 nm.
# 6; Incubation; 15 min; room temperature.
# 7; Detection; Fluorescence; ViewLux microplate reader, excitation 340 nm and emission 450 nm.
# NOTES (numbers refer to Sequence numbers above)
# 1. 3 uL of 16.66 nM GPX1 and 0.016% BSA in assay buffer (50 mM Tris-HCl, 2 mM EDTA (pH 7.5), 150 mM NaCl) was added to columns 3-48 of 1536-well assay plates using a BioRAPTR Flying Reagent Dispenser (Let's Go Robotics (LGR), Carlsbad, CA). A no-enzyme control (0.01% BSA in TES assay buffer) was added to columns 1-2.
# 2. 25 nL of test compounds and DMSO controls were added to each well with a pin tool (Kalypsys).
# 3. The assay plates were incubated for 30 minutes at room temperature.
# 4. 1 uL of master mix (500 nM glutathione reductase (GR), 5 mM reduced glutathione (GSH), 2.5 mM NADPH in assay buffer) was added. 1 uL of cumene hydroperoxide (CHP) ([2.5 mM] in 50% EtOH) was then added within 5 minutes to initiate the reaction. Final concentrations were: 10 nM GPX1, 1 mM GSH, 0.5 mM CHP, 0.5 mM NADPH, 100 nM GR, 0.01% BSA.
# 5. Initial fluorescence readout (t=0) at 340/450 nm was measured using a ViewLux multimodal detector (PerkinElmer, Waltham, MA).
# 7. Endpoint fluorescence readout (t=15) at 340/450 nm was measured 15 min after room temperature incubation.
# Potency is read from the fitted curve at half-maximal effect.
SMILES,"activity, negative = inhibition [%]",Potency,outcome
CCCCNc1c(C(=O)OCC)c(C)nc2c1cnn2CC,-18.6,,
O=C1NCN(c2ccccc2)C12CCN(CCCC(c1ccc(F)cc1)c1ccc(F)cc1)CC2,-2.43,,
Cc1nc2ccccn2c(=O)c1CCN1CCC(C(=O)c2ccc(F)cc2)CC1,2.24,,
CCN1CCc2nc(N)oc2CC1,-24.9,,
CN(C)CCCN1c2ccccc2Sc2ccc(C(F)(F)F)cc21,,inactive,
COc1cc(C(=O)OCCCN2CCCN(CCCOC(=O)c3cc(OC)c(OC)c(OC)c3)CC2)cc(OC)c1OC,,inactive,
CCOC(=O)C1=C(C)NC(C)=C(C(=O)OC)C1c1cccc(Cl)c1Cl (stereo not given),,inactive,
O=C1CC2(CCCC2)CC(=O)N1CCCCN1CCN(c2ncccn2)CC1,,inactive,
CCCC(C(=O)OCCN(CC)CC)(c1ccccc1)c1ccccc1,-12.2,,
CCN(CC)CCCN(c1ccccc1)C1Cc2ccccc2C1,,inactive,
CC(=O)[C@@]1(O)CC[C@H]2[C@@H]3CCC4=CC(=O)CC[C@]4(C)[C@H]3CC[C@@]21C,-10.7,,
NC(=O)c1cn(Cc2c(F)cccc2F)nn1,,inactive,
Cc1ccc(Cl)c(Nc2ccccc2C(=O)O)c1Cl,,inactive,
CCCCNC(=O)NS(=O)(=O)c1ccc(C)cc1,,inactive,
CCc1c(C)[nH]c2c1C(=O)C(CN1CCOCC1)CC2 (stereo not given),,inactive,
CC(C)(Oc1ccc(CCNC(=O)c2ccc(Cl)cc2)cc1)C(=O)O,,inactive,
CC(=O)OCC1=C(C(=O)O)N2C(=O)[C@@H](NC(=O)Cc3cccs3)[C@H]2SC1,,10.1 µM (active),
O=C(O)CN(CCN(CC(=O)O)CC(=O)O)CCN(CC(=O)O)CC(=O)O,,inactive,
O=C(O)CCCCCCCC(=O)O,,inactive,
C[N+](C)(C)CCCCCCCCCC[N+](C)(C)C,,inactive,

SMILES,"activity, negative = inhibition [%]",Potency,outcome
C[n+]1cc2c3c(ccc2c2ccc4cc5c(cc4c21)OCO5)OCO3,,inactive,
COc1cc(Cc2cnc(N)nc2N)cc(OC)c1OC,,inactive,
CCCCOCCOCCOCc1cc2c(cc1CCC)OCO2,-1.14,,
COCCc1ccc(OCC(O)CNC(C)C)cc1 (stereo not given),,inactive,
CN(C)C(=O)Oc1cccc([N+](C)(C)C)c1,,inactive,
Nc1ncn([C@@H]2O[C@H](CO)[C@@H](O)[C@H]2O)c(=O)n1,,inactive,
Nc1nc(N)c2nc(-c3ccccc3)c(N)nc2n1,,2.86 µM (active),
CCN(CC)CCOCCOC(=O)C1(c2ccccc2)CCCC1,,inactive,
CCN(CC)CCNC(=O)c1ccc(NC(C)=O)cc1,-1.66,,
c1cc(CN2CCCCC2)cc(OCCCNc2nc3ccccc3s2)c1,,,inactive
CCOC(=O)c1cnc2c(cnn2CC)c1NN=C(C)C,,,inactive
C[C@]12CCC(=O)C=C1CC[C@@H]1[C@@H]2CC[C@@]2(C)[C@H]1CC[C@]2(O)C(=O)CO,,,inactive
c1ccc2c(c1)CCCC2C1=NCCN1 (stereo not given),,inactive,
COCC(=O)O[C@]1(CCN(C)CCCc2nc3ccccc3[nH]2)CCc2cc(F)ccc2[C@@H]1C(C)C,-21.3,,
CN(C)CCCN1c2ccccc2Sc2ccccc21,,inactive,
CCN(CC)CCNC(=O)c1cc(S(C)(=O)=O)ccc1OC,,inactive,
Cc1nc2c([nH]1)c(=O)n(C)c(=O)n2Cc1ccco1,2.5,,
CCn1nc(C(=O)O)c(=O)c2cc3c(cc21)OCO3,,inactive,
Fc1ccc(C(c2ccc(F)cc2)N2CCN(C/C=C/c3ccccc3)CC2)cc1,,inactive,
CCCCNc1ccc(C(=O)OCCN(C)C)cc1,,inactive,
